Data as given in PubChem BioAssay (Tox21).
Several values for one entry are separate records, joined by “and”; a condition that tells them apart may be missing. Equal entries are not always repeated. Activity calls are given as the source filed them. Where a call stands in place of a potency, no number is given. Unless noted, calls follow the shape of the dose curve; as a rule, active = well fitted curve in the direction sought with a large enough effect in the repeat runs; inconclusive = weak or mixed curves; inactive = no such curve, though single readings can be large; an effect the other way counts as inactive or inconclusive.

Assays:
[1] = qHTS assay to identify small molecule antagonists of the glucocorticoid receptor (GR) signaling pathway - cell viability counter screen (AID 720693); also: nearly all actives have a fitted effect of over 55% in size; also: potency is read from the fitted curve at half-maximal effect
[2] = qHTS assay for identifying genotoxic compounds that show differential cytotoxicity against isogenic chicken DT40 cell lines with known DNA damage response pathways - wild type cell line (AID 743012); also: nearly all actives have a fitted effect of over 60% in size; also: potency is read from the fitted curve at half-maximal effect
Method in brief: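 CellTiter-Glo luminescence readout of viability in wild type DT40 cells after 40 h compound exposure at 37 C/5% CO2; 300 cells/well; reagent incubated 30 min at room temperature before reading.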

[3] = qHTS assay for identifying genotoxic compounds that show differential cytotoxicity against isogenic chicken DT40 cell lines with known DNA damage response pathways - Rev3 mutant cell line (AID 743014); also: nearly all actives have a fitted effect of over 55% in size; also: potency is read from the fitted curve at half-maximal effect
[4] = qHTS assay for identifying genotoxic compounds that show differential cytotoxicity against isogenic chicken DT40 cell lines with known DNA damage response pathways - Rad54/Ku70 mutant cell line (AID 743015); also: nearly all actives have a fitted effect of over 60% in size; also: potency is read from the fitted curve at half-maximal effect
[5] = qHTS assay to identify small molecule antagonists of the androgen receptor (AR) signaling pathway - cell viability counter screen (AID 743033; also: nearly all actives have a fitted effect of over 45% in size; also: potency is read from the fitted curve at half-maximal effect)
[6] = qHTS assay to identify small molecule antagonists of the androgen receptor (AR) signaling pathway using the MDA cell line - cell viability counter screen (AID 743041; also: nearly all actives have a fitted effect of over 45% in size; also: potency is read from the fitted curve at half-maximal effect)
Method in brief: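 Cytotoxicity counter screen: MDA-kb2 AR-luc cells, compound + R1881, 16 h, 37C, 0% CO2; CellTiter-Fluor added at 15.5 h, fluorescence read after 30 min.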

[7] = qHTS assay to identify small molecule antagonists of the estrogen receptor alpha (ER-alpha) signaling pathway - cell viability counter screen (AID 743074; calls by dose curve;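 also: HEK293 cells carrying ER-alpha-UAS-bla reporter stimulated with 17beta-estradiol; nearly all actives have a fitted effect of over 45% in size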; also: potency is read from the fitted curve at half-maximal effect)
[8] = qHTS assay to identify small molecule antagonists of the estrogen receptor alpha (ER-alpha) signaling pathway using the BG1 cell line - cell viability counter screen (AID 743081);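 also: compound given together with 17beta-estradiol as the ER stimulus; series mostly up to about 70 µM; nearly all actives have a fitted effect of over 45% in size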
[9] = target: Aromatase (Homo sapiens) (UniProt P11511); assay: qHTS assay to identify aromatase inhibitors (AID 743083); also: nearly all actives have a fitted effect of over 55% in size; also: potency is read from the fitted curve at half-maximal effect
[10] = qHTS assay to identify small molecule antagonists of the thyroid receptor (TR) signaling pathway - cell viability counter screen (AID 743064); also: nearly all actives have a fitted effect of over 50% in size; also: potency is read from the fitted curve at half-maximal effect
Method in brief: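 Viability of T3-stimulated (1 nM final) GH3.TRE-Luc cells is measured by CellTiter-Fluor fluorescence after 23.5 h compound exposure at 37 °C plus 30 min reagent incubation.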

[11] = qHTS assay to identify small molecule antagonists of the thyroid receptor (TR) signaling pathway (AID 743065); also: potency is read from the fitted curve at half-maximal effect; nearly all actives have a fitted effect of over 55% in size
Method in brief: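 GH3.TRE-Luc rat pituitary cells (two TREs driving luciferase) were dosed with compound, then stimulated with 1 nM T3 (final) for 23.5 h at 37 C. ONE-Glo luminescence was the read-out, with CellTiter-Fluor fluorescence as the cytotoxicity counter-screen.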

[12] = tested on: thyroid hormone receptor (rat, GH3 cells); assay: qHTS assay to identify small molecule agonists of the thyroid receptor (TR) signaling pathway (AID 743066; calls by dose curve)
[13] = target: Estrogen receptor (Homo sapiens) (UniProt P03372); assay: qHTS assay to identify small molecule agonists of the estrogen receptor alpha (ER-alpha) signaling pathway using the BG1 cell line (AID 743079); also: nearly all actives have a fitted effect of over 20% in size; also: potency is read from the fitted curve at half-maximal effect
[14] = target: Androgen receptor (Homo sapiens) (UniProt P10275); assay: qHTS assay to identify small molecule antagonists of the androgen receptor (AR) signaling pathway (AID 743035; active = well fitted inhibition curve with a large enough effect in the signal ratio in the repeat runs, not every such curve was filed as active; inconclusive = weak or mixed curves, or effect the other way; inactive = no such curve, though single readings can be large or run the other way; the % refers to the signal ratio; also: potency is read from the fitted curve at half-maximal effect)
Method in brief: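 AR-bla HEK293 reporter cells; 4 h settle at 37C/5% CO2; compound + R1881 agonist, 16 h at 37C; LiveBLAzer B/G FRET substrate 2 h RT; fluorescence intensity read. qHTS format.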

[15] = target: Androgen receptor (Homo sapiens) (UniProt P10275); assay: qHTS assay to identify small molecule agonists of the androgen receptor (AR) signaling pathway using the MDA cell line (AID 743040; also: nearly all actives have a fitted effect of over 20% in size)
Method in brief: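 Luciferase read-out, ONE-Glo, 30 min RT. Cells: MDA-kb2 AR-luc, MMTV promoter with AR and GR response elements. Compound exposure 16 h, 37C, 0% CO2, after 5 h pre-incubation. qHTS agonist mode.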

[16] = target: Androgen receptor (Homo sapiens) (UniProt P10275); assay: qHTS assay to identify small molecule antagonists of the androgen receptor (AR) signaling pathway using the MDA cell line (AID 743042; also: nearly all actives have a fitted effect of over 55% in size; also: potency is read from the fitted curve at half-maximal effect)
Method in brief: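 MDA-kb2 breast carcinoma cells carrying MMTV-luciferase (AR/GR responsive) were co-treated with compounds and the agonist R1881 for 16 h at 37C. Inhibition read as ONE-Glo luminescence; CellTiter-Fluor fluorescence measured in parallel for cytotoxicity.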

[17] = target: Estrogen receptor (Homo sapiens) (UniProt P03372); assay: qHTS assay to identify small molecule agonists of the estrogen receptor alpha (ER-alpha) signaling pathway (AID 743075; calls by dose curve;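 also: HEK293 GripTite cells with ER-alpha and UAS-driven beta-lactamase reporter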)
[18] = target: Estrogen receptor (Homo sapiens) (UniProt P03372); assay: qHTS assay to identify small molecule antagonists of the estrogen receptor alpha (ER-alpha) signaling pathway (AID 743069; active = well fitted curve in the direction sought with a large enough effect in the signal ratio in the repeat runs, not every such curve was filed as active; inconclusive = weak or mixed curves, or effect the other way; inactive = no such curve, though single readings can be large or run the other way; the % refers to the signal ratio; also: potency is read from the fitted curve at half-maximal effect)
Method in brief: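 Beta-lactamase FRET fluorescence is read after 2 hr at room temperature with LiveBLAzer B/G substrate. Before that, ER-alpha-bla HEK293 cells sit 4 hr after plating, then receive compound plus 17beta-estradiol and incubate 18 hr at 37C.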

[19] = qHTS assay to identify small molecule antagonists of the estrogen receptor alpha (ER-alpha) signaling pathway using the BG1 cell line (AID 743080; calls by dose curve;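 also: BG1 cells stimulated with 17beta-estradiol alongside compound; nearly all actives have a fitted effect of over 25% in size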; also: potency is read from the fitted curve at half-maximal effect)
Method in brief: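 Endogenous full-length ER-alpha in BG1-Luc-4E2 cells drives a stably integrated 4×ERE luciferase gene; compounds were tested against 17beta-estradiol over 21.5 h, with luminescence and multiplexed viability fluorescence recorded.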

Chain of Aromatase (Homo sapiens) (P11511 whole entry, looked up): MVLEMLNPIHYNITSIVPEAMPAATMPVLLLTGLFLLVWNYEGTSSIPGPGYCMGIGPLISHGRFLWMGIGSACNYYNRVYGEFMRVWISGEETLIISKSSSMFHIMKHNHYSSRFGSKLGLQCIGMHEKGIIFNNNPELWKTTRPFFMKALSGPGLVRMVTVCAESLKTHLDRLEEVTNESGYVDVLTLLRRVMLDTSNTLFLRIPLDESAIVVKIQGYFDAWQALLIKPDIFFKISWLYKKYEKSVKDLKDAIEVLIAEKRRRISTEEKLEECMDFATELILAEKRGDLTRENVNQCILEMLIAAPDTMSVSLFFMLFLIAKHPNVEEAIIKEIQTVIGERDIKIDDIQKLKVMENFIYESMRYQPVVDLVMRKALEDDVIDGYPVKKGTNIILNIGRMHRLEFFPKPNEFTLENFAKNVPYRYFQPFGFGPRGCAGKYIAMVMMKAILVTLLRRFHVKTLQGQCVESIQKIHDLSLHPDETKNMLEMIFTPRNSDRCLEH
Chain of Androgen receptor (Homo sapiens) (P10275 whole entry, looked up): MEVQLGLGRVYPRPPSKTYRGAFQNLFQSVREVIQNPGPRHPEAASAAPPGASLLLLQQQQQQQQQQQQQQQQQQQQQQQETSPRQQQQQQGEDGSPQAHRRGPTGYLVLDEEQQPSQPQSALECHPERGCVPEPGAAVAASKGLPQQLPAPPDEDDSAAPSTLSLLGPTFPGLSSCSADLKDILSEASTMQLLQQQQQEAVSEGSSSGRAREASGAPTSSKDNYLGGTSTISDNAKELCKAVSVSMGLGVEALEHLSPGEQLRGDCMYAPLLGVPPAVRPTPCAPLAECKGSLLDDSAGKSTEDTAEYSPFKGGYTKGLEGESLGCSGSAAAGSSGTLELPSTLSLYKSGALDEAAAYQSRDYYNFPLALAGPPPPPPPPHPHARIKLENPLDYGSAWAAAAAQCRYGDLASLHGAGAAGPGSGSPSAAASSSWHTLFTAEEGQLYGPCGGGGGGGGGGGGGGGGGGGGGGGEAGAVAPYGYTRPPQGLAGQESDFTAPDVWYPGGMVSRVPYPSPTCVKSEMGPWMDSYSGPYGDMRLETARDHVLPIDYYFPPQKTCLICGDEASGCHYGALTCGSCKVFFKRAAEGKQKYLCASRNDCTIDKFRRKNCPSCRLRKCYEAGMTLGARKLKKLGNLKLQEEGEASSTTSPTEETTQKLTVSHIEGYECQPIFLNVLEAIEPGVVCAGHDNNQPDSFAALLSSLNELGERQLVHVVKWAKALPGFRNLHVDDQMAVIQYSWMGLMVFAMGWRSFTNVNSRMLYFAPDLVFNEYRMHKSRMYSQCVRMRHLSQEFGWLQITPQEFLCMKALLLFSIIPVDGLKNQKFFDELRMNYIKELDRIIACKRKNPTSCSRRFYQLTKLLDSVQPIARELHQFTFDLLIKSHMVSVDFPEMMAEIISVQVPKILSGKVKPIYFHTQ
Chain of Estrogen receptor (Homo sapiens) (P03372 whole entry, looked up): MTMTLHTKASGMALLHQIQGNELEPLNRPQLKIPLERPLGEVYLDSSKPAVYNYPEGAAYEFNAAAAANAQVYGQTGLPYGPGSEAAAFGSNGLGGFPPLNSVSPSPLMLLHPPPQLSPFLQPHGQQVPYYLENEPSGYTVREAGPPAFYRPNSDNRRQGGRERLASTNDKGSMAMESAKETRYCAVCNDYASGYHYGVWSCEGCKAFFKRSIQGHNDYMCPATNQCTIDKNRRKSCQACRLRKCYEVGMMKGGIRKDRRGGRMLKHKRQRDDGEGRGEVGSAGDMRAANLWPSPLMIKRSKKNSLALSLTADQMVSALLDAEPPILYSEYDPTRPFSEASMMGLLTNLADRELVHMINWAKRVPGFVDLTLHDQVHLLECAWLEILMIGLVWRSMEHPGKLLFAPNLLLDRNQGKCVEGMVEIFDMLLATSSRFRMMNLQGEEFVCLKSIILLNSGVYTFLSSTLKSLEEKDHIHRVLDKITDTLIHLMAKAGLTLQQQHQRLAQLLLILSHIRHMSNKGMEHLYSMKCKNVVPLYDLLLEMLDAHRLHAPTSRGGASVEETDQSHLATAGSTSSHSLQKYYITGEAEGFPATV

Row | SMILES | Potency [1] | Potency [2] | Potency [3] | Potency [4] | Potency [5] | Potency [6] | Potency [7] | Potency [8] | Potency [9] | Potency [10] | Potency [11] | Potency [12] | Potency [13] | Potency [14] | Potency [15] | Potency [16] | Potency [17] | Potency [18] | Potency [19]
1 | Cc1ncc(C[n+]2csc(CCOP(=O)(O)O)c2C)c(N)n1 | inactive | inactive | inactive | inactive | inactive | inactive | inactive | inactive | inactive | – | – | – | – | – | – | – | – | – | –
2 | CCCCCCCCCC[N+](C)(CCCCCCCCCC)CCC[Si](OC)(OC)OC | inactive | 5.45 µM (active) | 7.7 µM (active) | 7.7 µM (active) | 43.6 µM (active) | – | 49 µM (active) | inactive | 61.1 µM (active) | 21.7 µM (active) | 21.7 µM (active) | inactive | inactive | – | – | – | – | – | –
3 | CCCCCCCCCCCCCCCCCCNC(=O)OC1CCN(C(=O)OC[C@H](COC(=O)N(Cc2cccc[n+]2CC)C(=O)c2ccccc2OC)OC)CC1 | 16.9 µM (active) | 5.31 µM (active) | 6.68 µM (active) | 5.96 µM (active) | – | 23.7 µM (active) | 23.9 µM (active) | – | 21.1 µM (active) | 15 µM (active) | 13.3 µM (active) | – | – | 10.7 µM (active) | inactive | 13.3 µM (active) | inactive | – | –
4 | CCCCCCCC/C=C\CCCCCCCC(=O)N(CCO)CCO | 48.8 µM (active) | 15.3 µM (active) | 17.2 µM (active) | 13.6 µM (active) | – | 43.1 µM (active) | inactive | – | inactive | 54.3 µM (active) | 68.3 µM (active) | inactive | – | – | – | – | inactive | 21.8 µM [inconclusive] (active) | 54.3 µM (active)
5 | CC(C)OC(=O)Nc1ccc2nc(-c3cscn3)[nH]c2c1 | inactive | 1.68 µM (active) | 1.88 µM (active) | – | inactive | inactive | inactive | – | inactive | – | 3.76 µM (active) | inactive | 2.11 µM (active) | 4.25 µM (active) | inactive | inactive | inactive | – | –
6 | CN1C(=O)C[C@@H](C(=O)N[C@@H](Cc2cnc[nH]2)C(=O)N2CCC[C@H]2C(N)=O)NC1=O | inactive | inactive | inactive | inactive | – | inactive | inactive | inactive | inactive | inactive | – | inactive | inactive | – | – | – | inactive | inactive | inactive
7 | CN(C[C@@H](CC[N+]12CCC(C3CCCCC3)(CC1)CC2)c1ccc(Cl)c(Cl)c1)C(=O)c1cc(C(F)(F)F)cc(C(F)(F)F)c1 | 17.4 µM (active) | 6.86 µM (active) | 9.69 µM (active) | – | 19.5 µM (active) | 61.1 µM (active) | 49 µM (active) | – | 61.1 µM (active) | 21.7 µM (active) | – | – | – | – | inactive | 54.5 µM (active) | – | – | –
8 | Cc1cc(-c2ccc(N=Nc3ccc4c(S(=O)(=O)O)cc(S(=O)(=O)O)c(N)c4c3O)c(C)c2)ccc1N=Nc1ccc2c(S(=O)(=O)O)cc(S(=O)(=O)O)c(N)c2c1O | inactive | 23.7 µM (active) | 23.7 µM (active) | 11.9 µM (active) and 23.7 µM (active) | inactive | – | – | inactive | 26.6 µM (active) | inactive | 23.7 µM (active) | inactive | – | – | – | – | inactive | inactive | –
